Experimental findings from PubChem BioAssay AID504332 (National Center for Advancing Translational Sciences (NCATS), 2011) are described below.

Each structure is given as a SMILES string. Hit rate of the full screen: of about 350,000 compounds, about 31,000 (8.9%) were called active. About 15% were inconclusive and are not listed. The full list was thinned out, with actives kept by preference. Values without a mark were called inactive. Calls come from the whole dose curve; as a rule, active = well fitted inhibition curve with a large enough effect; inconclusive = small, poorly fitted or top-dose-only effect; inactive = no such curve, though single readings can be large or run the other way.
% is set by controls: 0 for no effect and ±100 for the full control effect; potency is the fitted concentration of half-maximal effect.

Chain of Histone-lysine N-methyltransferase EHMT2 (Homo sapiens) (Q96KQ7 913-1193 limits assumed): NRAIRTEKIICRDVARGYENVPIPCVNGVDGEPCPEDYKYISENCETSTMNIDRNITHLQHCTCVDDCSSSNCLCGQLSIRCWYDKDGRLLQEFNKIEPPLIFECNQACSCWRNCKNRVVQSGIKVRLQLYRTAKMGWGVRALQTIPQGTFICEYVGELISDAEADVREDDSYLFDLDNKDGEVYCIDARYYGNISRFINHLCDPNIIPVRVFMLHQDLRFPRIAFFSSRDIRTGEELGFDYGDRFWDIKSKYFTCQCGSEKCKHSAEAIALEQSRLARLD

For the experiment, the target named is Histone-lysine N-methyltransferase EHMT2 (Homo sapiens) (UniProt Q96KQ7). Description: qHTS Assay for Inhibitors of Histone Lysine Methyltransferase G9a. Note: nearly all actives have a fitted effect of over 75% in size. To be noted: G9a H3K9 monomethylation, AlphaScreen, 2 h; series mostly up to 59 µM; activity, negative = inhibition: at the top concentration. The gist of the method:
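AlphaScreen read-out: biotin-H3K9 peptide (500 nM) methylation by 20 nM enzyme with 20 uM SAM, 2 h at room temperature after 15 min compound preincubation; anti-monomethyl H3K9 antibody plus donor/acceptor beads, 10 min dark.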
`COc1ccccc1C(=O)NC(=O)COC(=O)C1CC1`: the “activity, negative = inhibition” value is 4.91%.

Take `Fc1ccc(Nc2nc(SCc3ccccc3Cl)nc3ccccc23)cc1`: the “activity, negative = inhibition” value is 24.3%.

Consider `Cc1ccc(C)c(NC(=S)NNC(=S)Nc2ccc(C(C)C)cc2)c1`, for which the Potency is 31.6 µM (active).

With `CCn1nnnc1SCC(=O)Nc1ccc(N(C)C)cc1`, the Potency is 28.2 µM (active).

As for `O=C(COC(=O)c1ncc(Cl)c(Cl)c1Cl)NC1CCS(=O)(=O)C1` (configuration not stated), the “activity, negative = inhibition” value was 3.15% [at 12.7 µM].

Regarding `O=C(N/N=C\c1cc2c(cc1Cl)OCO2)c1ccc(Br)s1`, the “activity, negative = inhibition” value is -6.61% [at 102 µM].

For the molecule `Cc1cc(OCCN2CCCC2)cc(C(C)C)c1`, the Potency is 11.2 µM (active).

Turning to `COc1cc(C2CC(=O)N3CN(Cc4ccccc4)CSC3=C2C#N)ccc1OCc1ccccc1` (configuration not stated), the Potency is 0.891 µM (active).

In the case of `O=C(COc1ccc(/C=N/NS(=O)(=O)c2ccccc2)cc1)NCCc1ccccc1`, the “activity, negative = inhibition” value is -4.68% [at 2.33 µM].

Take `COc1ccc(OC)c(NC(=O)C2CCN(S(=O)(=O)c3ccc(C)cc3)CC2)c1`: the “activity, negative = inhibition” value was -3.4%.

Turning to `COc1ccc(C(=O)N/N=C2\CCS(=O)(=O)c3ccc(F)cc32)cc1OC`, the “activity, negative = inhibition” value is 27.4% [at 12.7 µM].

Turning to `CCCc1cc(=O)oc2cc(OCC(=O)Nc3ccc(CN4CCOCC4)cc3)c(Cl)cc12`, the “activity, negative = inhibition” value was 3.1% [at 0.501 µM].

Consider `O=C1c2ccccc2C(=O)N1CCC#Cc1ccc2cc(C3(O)CCCCC3)oc(=O)c2c1`, for which the activity, negative = inhibition was 1.05% [at 0.501 µM].

For `O=S(=O)(c1ccc2nc(N3CCN(c4cccc(Cl)c4)CC3)ccc2c1)N1CCCCC1`, the “activity, negative = inhibition” value was 8.8%.

On to `O=c1c2cc(Br)ccc2nc(-c2cccc(Cl)c2)n1O`, for which the activity, negative = inhibition was -6.02% [at 102 µM].

For the molecule `COc1ccccc1NS(=O)(=O)c1ccc(C)c(C(=O)NCC(c2ccco2)N(C)C)c1` (configuration not stated), the activity, negative = inhibition is 22.9% [at 0.501 µM].

`COc1ccccc1N1CCN(C(=O)c2ccc(S(=O)(=O)N3CCCCC3)cc2)CC1`: the activity, negative = inhibition was -28.9% [at 12.7 µM].

Turning to `COc1ccccc1C(=O)NCC(=O)OCC(=O)Nc1nnc(-c2ccccc2)o1`, the “activity, negative = inhibition” value is 17.3% [at 12.7 µM].

As to `Cc1ccc(C2SCC(=O)N2c2ccccc2)cc1` (configuration not stated), the “activity, negative = inhibition” value was -19.3% [at 102 µM].

As for `CC(=O)c1c(C)[nH]c(C(=O)CN2C(=O)NC(C)(C)C2=O)c1C`, the “activity, negative = inhibition” value is 3.15% [at 0.501 µM].

In the case of `COc1ccc(C(=O)CSc2c(C(C)C)cnc3c2c(=O)n(C)c(=O)n3C)cc1`, the “activity, negative = inhibition” value is -3.65%.

With `CC(=O)Nc1ccc(S(=O)(=O)NNC(=O)CCc2ccccc2)cc1`, the “activity, negative = inhibition” value was -29% [at 12.7 µM].

As to `CCOc1ccccc1NC(=O)C1CCCN(S(=O)(=O)c2cn(C)cn2)C1` (configuration not stated), the “activity, negative = inhibition” value is 11.6%.

Turning to `O=C1[C@@H]2C(Cc3ccc(O)cc3)NC3(C(=O)Nc4ccc(F)cc43)[C@@H]2C(=O)N1c1ccc(F)cc1` (some centres not stated), the “activity, negative = inhibition” value was -37.6% [at 12.7 µM].

Turning to `COc1ccc(CN2CCCC(C(=O)N3CCCCC3)C2)cc1` (configuration not stated), the Potency was 11.2 µM (active).

For the molecule `O=C(Nc1nnc(S(=O)(=O)N2CCCc3ccccc32)s1)c1cccc(F)c1`, the “activity, negative = inhibition” value was -6.49%.

With `COc1cccc(C(=O)NC2(C(F)(F)F)C(=O)Nc3c2c(=O)[nH]c(=O)n3-c2ccc(C)cc2)c1` (configuration not stated), the “activity, negative = inhibition” value is -0.967%.

Consider `O=C(NCCS(=O)(=O)N1CCN(c2ccc(F)cc2)CC1)c1ccccc1Br`, for which the “activity, negative = inhibition” value was 2.38%.

As to `Cc1ccc(CNC(=O)CSc2c3c(nc4cc(Cl)ccc24)CCCC3)cc1`, the “activity, negative = inhibition” value was -3.31%.

In the case of `CSc1ccc(C2C(C(=O)Nc3ccccc3)=C(C)Nc3nc4ccccc4n32)cc1` (configuration not stated), the “activity, negative = inhibition” value is -23.8%.

Regarding `O=C(CN1C(=O)COc2ccc(Cl)cc21)N1CCOCC1`, the “activity, negative = inhibition” value is 78.5% [at 102 µM].

In the case of `CCOC(=O)c1c(C)[nH]c(C(=O)OCC(=O)c2ccc(OC)cc2OC)c1C`, the “activity, negative = inhibition” value is 4.02% [at 0.501 µM].

Regarding `COc1ccc(NC(=O)CN(C)C(=O)c2ccc(NC3CC3)c([N+](=O)[O-])c2)cc1`, the activity, negative = inhibition was -3.73% [at 2.33 µM].

Turning to `Cc1noc(C)c1COc1ccc(C(=O)NCCOc2ccccc2)cc1`, the “activity, negative = inhibition” value is 19.8% [at 12.7 µM].

As to `COc1ccc(Cl)cc1NC(=O)CN(C)C(=O)c1cc(-c2cccs2)nn1-c1ccccc1`, the “activity, negative = inhibition” value was 8.22% [at 0.501 µM].

Take `O=C(c1cccc(Br)c1)N1CCN(Cc2cc(=O)n3nc(-c4ccccc4)sc3n2)CC1`: the “activity, negative = inhibition” value was -15.5%.

Turning to `CCn1c(SCC(=O)NCC2CCCO2)nc2ccccc21` (configuration not stated), the “activity, negative = inhibition” value is 19.8% [at 12.7 µM].

Consider `COc1ccc(C(=O)NC2=NCCS2)c(OC)c1`, for which the activity, negative = inhibition was 5.43% [at 12.7 µM].

With `COC(=O)c1ccc2c(C(C)(C)O)c(C(C)(C)O)[nH]c2c1`, the “activity, negative = inhibition” value was -11.7% [at 102 µM].

Take `CCC1OC(c2ccc([N+](=O)[O-])cc2)=Nc2ccccc21` (configuration not stated): the Potency is 44.7 µM (active).

As to `O=C(NCCCn1ccnc1)c1ccccc1F`, the activity, negative = inhibition was 24.5% [at 102 µM].

Take `CCOC(=O)N1CCN(C(=O)C(=O)Nc2sc3c(c2C#N)CC(C)(C)OC3)CC1`: the Potency is 12.6 µM (active).

`O=C(NCCCN1CCCCCC1)c1ccc(N2CCCC2=O)cc1`: the Potency is 22.4 µM (active).

`COc1ccc(-c2nc3nc(C)cc(C)n3c2Nc2c(C)cccc2C)cc1`: the “activity, negative = inhibition” value was -32.3%.

As to `CCC(=O)Nc1ccc2nc(C)n(Cc3ccccc3Cl)c(=O)c2c1`, the “activity, negative = inhibition” value is 6.34%.

Consider `CCN(/N=C/c1ccccc1)c1cc(=O)n(C)c(=O)[nH]1`, for which the “activity, negative = inhibition” value is -16.6%.

Consider `CC(C)(C)c1nc(NCC2CCCO2)c2nnn(Cc3ccccc3)c2n1` (configuration not stated), for which the “activity, negative = inhibition” value is 3.94% [at 102 µM].
